# In PubChem BioAssay (Tox21):
# Inconclusive results are not listed. Unmarked numbers belong to inactive results. The source made the active and inactive calls. Unless noted, calls come from the whole dose curve.
# System: not listed separately
# Assay: qHTS assay to identify small molecule antagonists of the estrogen related receptor signaling pathway with the pleiotropic PPARgamma coactivator (PGC) from Tox21 10K library - cell viability counter screen (AID 1224840; active = well fitted cell-killing curve with a large enough effect in the repeat runs, not every such curve was filed as active; note: nearly all actives have a fitted effect of over 40% in size; note: potency is the fitted concentration of half-maximal effect)
# Details: PGC/ERR reporter cells viability, CellTiter-Fluor, 17.5 h; series mostly up to 92.4 µM; viability change, negative = cytotoxic: at the top concentration
# Procedure, shortened: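 Following seeding of 2,000 PGC/ERR cells/well and 6 hours' incubation, test compounds were delivered in DMSO. The plates then sat 17.5 hours at 37 C before a fluorogenic live-cell protease reagent (CellTiter-Fluor) was read after 30 min.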
# % is set by controls: 0 for no effect and ±100 for the full control effect.
SMILES,"viability change, negative = cytotoxic",Potency
CCCC(=O)O[C@]1(C(=O)COC(=O)CC)CC[C@H]2[C@@H]3CCC4=CC(=O)CC[C@]4(C)[C@H]3[C@@H](O)C[C@@]21C,-4.48% [at 19 µM],
O=C(Nc1ccc([N+](=O)[O-])cc1)Nc1ccc([N+](=O)[O-])cc1,9.39% [at 42.5 µM],
Nc1nc(Cl)nc2c1ncn2[C@@H]1O[C@H](CO)[C@@H](O)[C@@H]1F,1.54% [at 42.5 µM],
OC(CCCN1CCCCC1)(c1ccccc1)c1ccccc1,-2.67% [at 42.5 µM],
CCN(Cc1cccc(S(=O)(=O)O)c1)c1ccc(C(=C2C=CC(=[N+](CC)Cc3cccc(S(=O)(=O)[O-])c3)C=C2)c2ccccc2)cc1,-5.59% [at 42.5 µM],
C[N+]1(C)CCC(=C(c2ccccc2)c2ccccc2)CC1,1.93% [at 42.5 µM],
CC(=O)OCC(=O)[C@H]1CC[C@H]2[C@@H]3CCC4=CC(=O)CC[C@]4(C)[C@H]3CC[C@]12C,8.26% [at 42.5 µM],
CN1Cc2cc(C(=O)N3CCC(C4CCNCC4)CC3)ccc2N[C@@H](CC(=O)O)C1=O,0.637% [at 42.5 µM],
CN(C)C(=O)Nc1ccc(Oc2ccc(Cl)cc2)cc1,-18.8%,
Nc1ccc(S(=O)(=O)O)c(N)c1,-6.35%,
CCC(=O)Oc1ccc(/C(CC)=C(\CC)c2ccc(OC(=O)CC)cc2)cc1,-6.11%,
CC(C)CCCC(=O)O,4.51%,
COC(=O)CC(=O)C(C)(C)C,-6.78%,
Cc1ccccc1N1C(=O)c2cc(S(N)(=O)=O)c(Cl)cc2NC1C (configuration not stated),6.66% [at 42.5 µM],
O=C(O)c1c(O)c(-c2ccccc2)nc2ccccc12,-5.85% [at 42.5 µM],
CC1(C)O[C@@H]2C[C@H]3[C@@H]4CCC5=CC(=O)C=C[C@]5(C)[C@H]4[C@@H](O)C[C@]3(C)[C@]2(C(=O)CO)O1,12.2% [at 42.5 µM],
O=c1[nH]c2ccc(S(=O)CCN3CCC(Cc4ccc(F)cc4)CC3)cc2o1 (configuration not stated),-7.39%,
CCCCC(CC)COC(=O)COc1ccc(Cl)cc1C (configuration not stated),10.6%,
O=S1OCCO1,1.13%,
CNC(=S)NC,-20.5%,
C/C(=N/NC(=O)c1ccncc1)C(=O)O,2.96% [at 42.5 µM],
CO/N=C1\CN(c2nc3c(cc2F)c(=O)c(C(=O)O)cn3C2CC2)CC1CN (configuration not stated),-4.81% [at 42.5 µM],
O=C(O)c1ccc(CO)o1,3.29%,
CCCOc1ccc(S(=O)(=O)N2CCN(CC)CC2)cc1-c1nc2c(CC)n(Cc3ccccn3)nc2c(=O)[nH]1,-8.57%,
O=C(CCC1CCN(Cc2ccccc2)CC1)c1ccc2c(c1)NCCCC2,-12.3% [at 42.5 µM],
CCOC(=O)OCC,3.32%,
CC(C)(C)CC(C)(C)c1ccc(OCCO)cc1,,54.2 µM (active)
CSc1ccc(Oc2ccc(S(N)(=O)=O)cc2CN(C)C)cc1C,-23.2%,
COc1ccc([C@@H]2Sc3ccccc3NC(=O)[C@@H]2O)cc1,-24.5% [at 42.5 µM],
CCCCCCOC(=O)C(C)C,0.416%,

# System: not listed separately
# Assay: qHTS assay to identify small molecule antagonists of the estrogen related receptor signaling pathway with the pleiotropic PPARgamma coactivator (PGC) from Tox21 10K library (AID 1224841; call rule not given here; note: actives are mostly falling curves and most rising ones were filed inactive; nearly all actives have a fitted effect of over 50% in size; note: potency is the fitted concentration of half-maximal effect)
# Details: PGC/ERR reporter cell line, ONE-Glo luciferase, 18 h; series mostly up to 92.4 µM; activity, negative = inhibition: at the top concentration
# Procedure, shortened: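 qHTS antagonist format: PGC/ERR cells, 2k/well, compound in DMSO by pin transfer after 6 h attachment, 18 h treatment at 37 C, One-Glo luminescence read at 30 min.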
SMILES,"activity, negative = inhibition",Potency
OC(CCCN1CCCCC1)(c1ccccc1)c1ccccc1,-7.99% [at 42.5 µM],
C[N+]1(C)CCC(=C(c2ccccc2)c2ccccc2)CC1,-3.31% [at 42.5 µM],
Nc1ccc(S(=O)(=O)O)c(N)c1,-0.698%,
CC(C)CCCC(=O)O,-0.273%,
CC1(C)O[C@@H]2C[C@H]3[C@@H]4CCC5=CC(=O)C=C[C@]5(C)[C@H]4[C@@H](O)C[C@]3(C)[C@]2(C(=O)CO)O1,7.25% [at 42.5 µM],
O=c1[nH]c2ccc(S(=O)CCN3CCC(Cc4ccc(F)cc4)CC3)cc2o1 (configuration not stated),-8.69%,
O=S1OCCO1,2.34%,
O=C(CCC1CCN(Cc2ccccc2)CC1)c1ccc2c(c1)NCCCC2,,18.8 µM (active)
CSc1ccc(Oc2ccc(S(N)(=O)=O)cc2CN(C)C)cc1C,10.8%,

# System: not listed separately
# Assay: qHTS assay to identify small molecule agonists of the estrogen related receptor signaling pathway with the pleiotropic PPARgamma coactivator (PGC) from Tox21 10K library (AID 1224842; active = well fitted activation curve with a large enough effect in the repeat runs; note: nearly all actives have a fitted effect of over 15% in size)
# Details: PGC/ERR reporter cell line, luciferase ONE-Glo, 18 h; series mostly up to 92.4 µM; activation: at the top concentration
# Procedure, shortened: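 PGC/ERR reporter cells (NTP line) were seeded 2,000 per well, rested 6 h at 37 C/5% CO2, then pin-dosed with compounds in DMSO for 18 h at 37 C; luciferase read by One-Glo luminescence after 30 min at room temperature.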
row,SMILES,activation
1,OC(CCCN1CCCCC1)(c1ccccc1)c1ccccc1,-2.42% [at 42.5 µM]
2,CCN(Cc1cccc(S(=O)(=O)O)c1)c1ccc(C(=C2C=CC(=[N+](CC)Cc3cccc(S(=O)(=O)[O-])c3)C=C2)c2ccccc2)cc1,-0.866% [at 42.5 µM]
3,CC(=O)OCC(=O)[C@H]1CC[C@H]2[C@@H]3CCC4=CC(=O)CC[C@]4(C)[C@H]3CC[C@]12C,-0.432% [at 42.5 µM]
4,CN1Cc2cc(C(=O)N3CCC(C4CCNCC4)CC3)ccc2N[C@@H](CC(=O)O)C1=O,0.363% [at 42.5 µM]
5,CN(C)C(=O)Nc1ccc(Oc2ccc(Cl)cc2)cc1,-12.1%
6,Nc1ccc(S(=O)(=O)O)c(N)c1,-0.193%
7,CCC(=O)Oc1ccc(/C(CC)=C(\CC)c2ccc(OC(=O)CC)cc2)cc1,-12%
8,CC1(C)O[C@@H]2C[C@H]3[C@@H]4CCC5=CC(=O)C=C[C@]5(C)[C@H]4[C@@H](O)C[C@]3(C)[C@]2(C(=O)CO)O1,2.01% [at 42.5 µM]
9,O=c1[nH]c2ccc(S(=O)CCN3CCC(Cc4ccc(F)cc4)CC3)cc2o1 (configuration not stated),-3.07%
10,O=S1OCCO1,1.16%
11,CO/N=C1\CN(c2nc3c(cc2F)c(=O)c(C(=O)O)cn3C2CC2)CC1CN (configuration not stated),-11.8% [at 42.5 µM]
12,O=C(CCC1CCN(Cc2ccccc2)CC1)c1ccc2c(c1)NCCCC2,-14.8% [at 42.5 µM]
13,CC(C)(C)CC(C)(C)c1ccc(OCCO)cc1,-24.7%
14,CCCCCCOC(=O)C(C)C,0.73%

# Biological target: Thyrotropin receptor (Homo sapiens) (UniProt P16473)
# Assay: qHTS assay to identify small molecule agonists of the thyroid stimulating hormone receptor (TSHR) signaling pathway (AID 1224843); note: nearly all actives have a fitted effect of over 45% in size
# Details: TSHR-HEK293 cells, cAMP HTRF, agonist mode, 30 min; series mostly up to 92.4 µM; activation: at the top concentration
# Procedure, shortened: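 Cell line HEK293 with TSHR; density 800/well. Exposure 30 min RT. Readout HTRF cAMP (cAMP-d2/anti-cAMP-cryptate), 1 h RT before reading.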
# Chain of Thyrotropin receptor (Homo sapiens) (P16473 whole entry, looked up): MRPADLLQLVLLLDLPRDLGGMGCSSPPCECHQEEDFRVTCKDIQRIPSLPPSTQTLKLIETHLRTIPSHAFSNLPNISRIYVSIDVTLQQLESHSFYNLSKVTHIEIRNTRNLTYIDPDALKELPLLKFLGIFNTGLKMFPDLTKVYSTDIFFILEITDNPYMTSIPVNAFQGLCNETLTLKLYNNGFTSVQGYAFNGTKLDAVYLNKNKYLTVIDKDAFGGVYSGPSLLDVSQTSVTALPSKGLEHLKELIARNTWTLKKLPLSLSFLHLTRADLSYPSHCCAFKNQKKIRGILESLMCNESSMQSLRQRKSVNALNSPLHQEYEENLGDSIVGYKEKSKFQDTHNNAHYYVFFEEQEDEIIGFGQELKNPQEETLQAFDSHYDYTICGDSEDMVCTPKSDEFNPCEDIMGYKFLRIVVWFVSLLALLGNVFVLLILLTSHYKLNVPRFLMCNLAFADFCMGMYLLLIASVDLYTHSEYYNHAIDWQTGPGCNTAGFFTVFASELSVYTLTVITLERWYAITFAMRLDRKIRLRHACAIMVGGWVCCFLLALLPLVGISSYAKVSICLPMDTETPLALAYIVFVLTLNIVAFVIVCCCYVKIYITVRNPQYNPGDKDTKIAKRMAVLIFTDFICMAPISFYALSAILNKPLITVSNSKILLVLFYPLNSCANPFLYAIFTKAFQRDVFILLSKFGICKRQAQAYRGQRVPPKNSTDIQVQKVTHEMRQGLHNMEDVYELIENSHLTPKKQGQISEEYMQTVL
row,SMILES,activation
1,CCCC(=O)O[C@]1(C(=O)COC(=O)CC)CC[C@H]2[C@@H]3CCC4=CC(=O)CC[C@]4(C)[C@H]3[C@@H](O)C[C@@]21C,-3.04% [at 19 µM]
2,O=C(Nc1ccc([N+](=O)[O-])cc1)Nc1ccc([N+](=O)[O-])cc1,0.892% [at 42.5 µM]
3,Nc1nc(Cl)nc2c1ncn2[C@@H]1O[C@H](CO)[C@@H](O)[C@@H]1F,17.9% [at 42.5 µM]
4,OC(CCCN1CCCCC1)(c1ccccc1)c1ccccc1,-1.43% [at 42.5 µM]
5,CC(=O)[C@H]1CC[C@H]2[C@@H]3C=CC4=CC(=O)CC[C@@]4(C)[C@@H]3CC[C@]12C,-1.54% [at 42.5 µM]
6,CCN(Cc1cccc(S(=O)(=O)O)c1)c1ccc(C(=C2C=CC(=[N+](CC)Cc3cccc(S(=O)(=O)[O-])c3)C=C2)c2ccccc2)cc1,0.262% [at 42.5 µM]
7,C[N+]1(C)CCC(=C(c2ccccc2)c2ccccc2)CC1,1.06% [at 42.5 µM]
8,CCOC(=O)N1CCC(n2c(=O)[nH]c3cc(Cl)ccc32)CC1,-1.68% [at 42.5 µM]
9,CC(=O)OCC(=O)[C@H]1CC[C@H]2[C@@H]3CCC4=CC(=O)CC[C@]4(C)[C@H]3CC[C@]12C,0.511% [at 42.5 µM]
10,CN1Cc2cc(C(=O)N3CCC(C4CCNCC4)CC3)ccc2N[C@@H](CC(=O)O)C1=O,-5.8% [at 42.5 µM]
11,Nc1ccc(S(=O)(=O)O)c(N)c1,5.9%
12,CCC(=O)Oc1ccc(/C(CC)=C(\CC)c2ccc(OC(=O)CC)cc2)cc1,-18.2%
13,CCCOC(=O)c1ccc(N)cc1,-8.09% [at 42.5 µM]
14,O=C(CCCCCCCCC#CI)Oc1ccccc1,3.23% [at 42.5 µM]
15,CCC(C(=O)OCCN(CC)CC)c1ccccc1 (configuration not stated),-0.616% [at 42.5 µM]
16,CCn1nc(C)c2c1C(=O)NCC(c1ccc(O)cc1)=N2,2.28%
17,COC(=O)CC(=O)C(C)(C)C,-7.58%

row,SMILES,activation
1,Cc1ccccc1N1C(=O)c2cc(S(N)(=O)=O)c(Cl)cc2NC1C (configuration not stated),1.58% [at 42.5 µM]
2,O=C(O)c1c(O)c(-c2ccccc2)nc2ccccc12,-6.3% [at 42.5 µM]
3,CC1(C)O[C@@H]2C[C@H]3[C@@H]4CCC5=CC(=O)C=C[C@]5(C)[C@H]4[C@@H](O)C[C@]3(C)[C@]2(C(=O)CO)O1,-1.99% [at 42.5 µM]
4,NC(=O)N(O)[C@@H]1COc2cc(OCc3ccccc3)ccc21,19.1%
5,O=c1[nH]c2ccc(S(=O)CCN3CCC(Cc4ccc(F)cc4)CC3)cc2o1 (configuration not stated),0.274%
6,CCCCC(CC)COC(=O)COc1ccc(Cl)cc1C (configuration not stated),-24.8%
7,O=S1OCCO1,12.8%
8,CNC(=S)NC,5.84%
9,C/C(=N/NC(=O)c1ccncc1)C(=O)O,-0.546% [at 42.5 µM]
10,CO/N=C1\CN(c2nc3c(cc2F)c(=O)c(C(=O)O)cn3C2CC2)CC1CN (configuration not stated),-4.06% [at 42.5 µM]
11,O=C(O)c1ccc(CO)o1,-3.76%
12,CCCOc1ccc(S(=O)(=O)N2CCN(CC)CC2)cc1-c1nc2c(CC)n(Cc3ccccn3)nc2c(=O)[nH]1,7.9%
13,O=C(CCC1CCN(Cc2ccccc2)CC1)c1ccc2c(c1)NCCCC2,-11.5% [at 42.5 µM]
14,CCOC(=O)OCC,3.07%
15,CCCCOC(=O)CCS,-2.69%
16,COc1ccc([C@@H]2Sc3ccccc3NC(=O)[C@@H]2O)cc1,2.68% [at 42.5 µM]
17,CCCCCCOC(=O)C(C)C,-29.1%
